Sm TGR inh – inhibitors of Schistosoma mansoni thioredoxin glutathione reductase; Q962Y6; purified TGR, DTNB reduction, TNB absorbance 405 nm; Potency, µM (series often up to 114 µM), usual class: inhibitors; hit rate 3% among 360,000; note: nearly all actives have a fitted effect of over 60% in size
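First, TGR (20 nM dispensed) and NADPH were mixed with compound. Second, a 15 min room-temperature incubation followed. Third, further NADPH and then DTNB were added to start the reaction. Finally, TNB absorbance was monitored kinetically.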
LmPK inh – inhibitors of Leishmania mexicana pyruvate kinase | Q27686 | purified LmPK, Kinase-Glo ATP luminescence, 1 h | Potency, µM (titrated, usually from 57.5 µM), usual class: inhibitors | hit rate 0.37% among 290,000 | AID 1721
Target sequence (Q27686 whole entry, looked up): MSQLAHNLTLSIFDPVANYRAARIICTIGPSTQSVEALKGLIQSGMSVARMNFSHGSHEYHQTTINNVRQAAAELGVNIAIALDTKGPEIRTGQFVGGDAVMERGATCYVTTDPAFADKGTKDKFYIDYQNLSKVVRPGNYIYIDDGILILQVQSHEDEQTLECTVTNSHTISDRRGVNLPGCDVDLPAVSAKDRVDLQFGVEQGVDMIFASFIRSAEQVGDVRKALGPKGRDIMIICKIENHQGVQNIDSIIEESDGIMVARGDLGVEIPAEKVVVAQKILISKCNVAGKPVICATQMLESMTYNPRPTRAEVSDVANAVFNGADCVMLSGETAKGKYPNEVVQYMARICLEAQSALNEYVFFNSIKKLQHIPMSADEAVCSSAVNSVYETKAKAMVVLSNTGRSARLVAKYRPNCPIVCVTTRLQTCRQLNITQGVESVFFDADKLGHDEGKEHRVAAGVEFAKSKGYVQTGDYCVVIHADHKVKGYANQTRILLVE
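qHTS format; LmPK 0.1 nM; substrates PEP 0.5 mM and ADP 0.1 mM. One-hour room-temperature incubation, then coupled luciferase luminescence; 0.5 nM enzyme wells mark activation.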
FBPA Giardia inh – inhibitors of Giardia lamblia fructose-1,6-bisphosphate aldolase. A8B2U2. purified Giardia FBPA. Potency, µM (series often up to 59.6 µM), most hits filed as inhibitors. hit rate 0.71% among 290,000. AID 2451; note: nearly all actives have a fitted effect of over 55% in size
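40 nM FBPA preincubated 10 min at RT with compound (up to 57.5 uM final), then substrate plus GAPDH/TPI/NAD/arsenate coupling and diaphorase/resazurin added. Fluorescence read after 20 min at RT, 525/598 nm.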
CHX counter – counter-screen for Shiga toxin inhibitors: cycloheximide protein synthesis inhibition; cell reporter, cycloheximide protein synthesis inhibition counterscreen; max response, %; hit rate 12% among 300,000; AID 2314; in the data active = max response mostly above about 13%, no sharp cut-off; inactive = mostly below about 14%; note: read at 38.3 µM for the half of the compounds with a filed dose
TbPYK inhibitor – T. brucei pyruvate kinase inhibition. Q57TT1. TbPYK enzyme, Kinase-Glo Plus ATP luminescence, 45 min. Potency, µM (highest dose often 76.8 µM), hits mostly inhibitors. hit rate 0.12% among 410,000. AID 624173; note: nearly all actives have a fitted effect of over 50% in size
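Enzyme and substrate buffer are dispensed first and compound is pin-transferred. ADP at 130 uM final then starts the reaction, which runs 45 min at room temperature. Detection reagent is added for 10 min before luminescence is imaged.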
Shiga inhibitor – blocks Shiga toxin action in Vero cells; Vero cells, Shiga toxin protein synthesis inhibition reporter; inhibition, % at 38.7 µM; hit rate 9.2% among 290,000; AID 2315; in the data active = inhibition mostly above about 28%, no sharp cut-off; inactive = mostly below about 43%
Hits are given with their value; n = inactive; u = inconclusive; x = no result shown; [ ] = remark or other dose. Many of the other results were omitted from the sample, so hits are more common in it than they were. Unless noted, calls come from the whole dose curve; as a rule, active = well fitted curve in the direction sought with a large enough effect; inconclusive = small, poorly fitted or top-dose-only effect, or another doubt; inactive = no such curve, though single readings can be large; an effect the other way counts as inactive or inconclusive.

SMILES	Sm TGR inh	LmPK inh	FBPA Giardia inh	CHX counter	TbPYK inhibitor	Shiga inhibitor
COc1ccc2c(c1)nc(SCC(=O)c1ccc(Br)s1)n2C	31.6µM	n	u	n	n	n
O=C(NCc1ccc(Cl)cc1)c1cccc(NC(=O)c2ccccc2)c1	n	n	n	n	n	n
Cc1ccc(-c2noc(-c3ccccc3C(=O)N3CCCC3)n2)cc1	n	n	n	35.2	n	54.2
COc1ccccc1CNC(=O)COC(=O)/C=C/c1ccc(OC(F)F)c(OC)c1	n	x	x	x	n	x
CSc1ccc(CN2CCC2(C)C(=O)NCc2cccs2)cc1 (stereo not given)	x	x	x	x	n	x
O=C(Nc1ccc(Cl)cc1)c1cc(-c2cccs2)on1	n	n	x	8.3	n	n
Cc1ccc(OCC(=O)Nc2ccc3c(c2)CCC3)c([N+](=O)[O-])n1	n	n	n	40	n	67
CCOc1ccc(C(=O)Nc2cc(-c3nc4ccccc4[nH]3)ccc2Cl)cc1[N+](=O)[O-]	n	n	n	27	n	n
C=C(C)CN(CC)C(=O)CCc1nnc(CCCc2ccccc2)o1	n	n	n	39	n	61
COc1ccccc1CNc1ncc(-c2ccccc2)n1C	n	n	u	21	n	40
O=C(N/N=C/c1ccc(OCc2ccccc2)cc1)c1cc[n+](Cc2ccccc2)cc1	n	n	n	20.4	n	36.9
CCOc1ccc(NC(=O)c2nn(C)c3c2COc2ccccc2-3)cc1	7.9µM	x	x	x	n	x
CCOC(=O)c1ccc(NC(=O)CN2CCN(Cc3ccccc3)CC2)cc1	n	n	n	n	n	n
COc1ccc(-c2nc(-c3ccncc3)no2)cc1OC	n[11.4 µM]	n	n	47.7	x	79.3
CCOC(=O)C1CCN(C(c2ccc(SC)cc2)c2c(O)cc(C)n(Cc3ccco3)c2=O)CC1 (stereo not given)	5.01µM	x	x	x	n	x
O=C(Nc1ccsc1C(=O)O)c1cccc(C(F)(F)F)c1	n	n	n	61	n	77
COc1ccccc1CCn1c(=O)cnc2cncnc21	x	x	n	x	x	x
COc1ccc(-c2noc(-c3ccoc3C)n2)cc1OC	n	n	n	n	n	n
Clc1ccc(-n2ncc3c(NCC4CCCO4)ncnc32)cc1 (stereo not given)	n	n	n	40	n	50
O=C(/C=C/c1ccco1)NC(=S)Nc1cc(C(F)(F)F)ccc1N1CCOCC1	u	n	n	n	n	n
Clc1cc(Cl)c(OCCCCn2cncn2)c(Cl)c1	n	n	u	n	n	n
CC(C)CN(CCOc1cccc(N2C(=O)C3=C(CCCC3)C2=O)c1)CC(C)C	n	n	n	n	n	n
CCc1ccc(S(=O)(=O)Nc2cccc(-c3ccc(N4CCOCC4)nn3)c2)cc1	n	x	x	x	n	x
Cc1noc(C)c1COc1ccccc1C(=O)NCCOc1ccccc1F	n	x	x	x	n	x
Nc1c2nc(-c3ccccc3Cl)[nH]c(=O)c2nc(=O)n1-c1ccccc1	u	n	n	22.5	n	58.1
SMILES	Sm TGR inh	LmPK inh	FBPA Giardia inh	CHX counter	TbPYK inhibitor	Shiga inhibitor
Cc1ccc2c(c1)COc1c3ccc(C(=O)NCC4CC4)cc3nn1-2	n	n	n	30.4	n	53.9
COc1cc(C(=O)Nc2ccccc2OCc2cc(=O)n3c(C)csc3n2)cc(OC)c1OC	n	x	x	x	n	x
O=C(NC1CCS(=O)(=O)C1)c1ccc(Br)o1 (stereo not given)	n	n	n	n	n	n
O=C(Nc1nc(-c2ccc(-c3ccccc3)cc2)cs1)c1cc([N+](=O)[O-])ccc1N1CCOCC1	n	n	n	n	n	n
Cc1cnc(C)c(Nc2nc(C(N)Cc3ccc(C(F)(F)F)cc3)cs2)n1 (stereo not given)	x	x	x	x	n	x
CC(C)c1cc(CN2CCN(CCC#N)CC2)cc(C(C)C)c1O	22µM	n	n	n	n	n
CC(=C\C(=O)O)/C(=C/c1ccco1)C(=O)O	u	n	n	n	n	n
CN1C(=O)C(c2ccccc2)C(=O)N(C)C1=O	x	x	x	x	n	x
O=C(CSC(=S)N1CCSCC1)c1ccccc1	n	n	n	27	n	93
COc1ccccc1OCC(=O)N1CCN(C(=O)c2ccco2)CC1	n	n	x	n	n	n
O=C(/C=C/c1ccccc1)c1cccs1	x	x	n	x	x	x
CC(=O)Oc1cccc(C(=O)Nc2ccc(NC(=O)c3cccs3)cc2)c1	n	n	n	42	n	163
COc1ccc(N=Cc2sc(O)c3ccccc23)cc1	n	n	n	66	n	87
